The sample as a whole holds a higher share of hits than the screen did.
DT40 TDP1 CPT – DT40-hTDP1 cell growth loss with CPT. chicken DT40 Tdp1-/-;hTDP1 cells + 20 nM CPT, ATP luminescence, 48 h. Potency, µM (highest dose often 46.2 µM), usual class: inhibitors. hit rate 12% among 420,000; also: nearly all actives have a fitted effect of over 55% in size
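Cell growth measured by CellTiter-Glo luminescence after a minimum 48 h, 37 C compound exposure with 20 nM CPT in Tdp1-knockout DT40 cells stably expressing hTDP1, seeded 400/well; qHTS titration format.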
12-LOX inh – ALOX12 (human) lipoxygenase inhibition | AID 1671190 | hit rate 1.1% among 580,000 | Potency, µM (titrated, usually from 108 µM), hits mostly inhibitors | purified 12hLO, xylenol orange hydroperoxide absorbance | P18054
Target sequence (P18054 whole entry, looked up): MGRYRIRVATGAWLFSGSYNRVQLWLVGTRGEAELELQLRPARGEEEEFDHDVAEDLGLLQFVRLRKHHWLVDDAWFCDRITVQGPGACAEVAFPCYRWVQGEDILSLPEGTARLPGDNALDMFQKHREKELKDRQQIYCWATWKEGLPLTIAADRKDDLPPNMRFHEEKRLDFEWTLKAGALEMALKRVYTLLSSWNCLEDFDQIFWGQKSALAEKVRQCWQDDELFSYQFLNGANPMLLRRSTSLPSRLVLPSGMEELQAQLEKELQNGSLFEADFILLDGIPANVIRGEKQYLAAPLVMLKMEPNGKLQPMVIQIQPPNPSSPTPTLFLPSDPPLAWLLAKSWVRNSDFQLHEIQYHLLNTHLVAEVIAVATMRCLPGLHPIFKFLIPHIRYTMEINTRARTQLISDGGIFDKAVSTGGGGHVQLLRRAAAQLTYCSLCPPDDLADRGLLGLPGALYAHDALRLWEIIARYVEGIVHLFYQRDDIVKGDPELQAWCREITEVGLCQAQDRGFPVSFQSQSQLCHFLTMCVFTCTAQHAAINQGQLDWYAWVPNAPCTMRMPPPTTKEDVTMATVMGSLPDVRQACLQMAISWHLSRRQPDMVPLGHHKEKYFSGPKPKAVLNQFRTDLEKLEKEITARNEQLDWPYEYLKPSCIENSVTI
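Purified human 12hLO at 150 nM in 25 mM Hepes, 0.01% Triton X-100, pH 7.0, preincubated 15 min at room temperature with compound. Reaction started with 40 uM arachidonic acid, 30 min at room temperature. Hydroperoxide measured by Fe-xylenol orange, 573/405 nm absorbance ratio.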
IL-1B inflam inh – inflammasome signaling inhibition, IL-1 beta readout; THP-1 LPS/ATP IL-1B secretion, AlphaLISA, 16 h; active compounds read low; activity change, % at 57.5 µM; hit rate 4.7% among 360,000; AID 743279; in the data active = activity change below about -50%; inconclusive = mostly about -30% to -49%
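THP-1 cells pretreated 1 hr with compounds (up to 57.5 uM final), then stimulated with LPS (250 ng/mL final) plus ATP (1.25 mM final); secreted IL-1B measured by AlphaLISA after 16 hr, decreased signal indicating inhibition.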
DT40 TDP1 no CPT – qHTS for Inhibitors of human tyrosyl-DNA phosphodiesterase 1 (TDP1): qHTS in cells in absence of CPT. DT40 Tdp1-/- hTDP1 cells, no CPT, ATP luminescence, 48 h. Potency, µM (top dose mostly 46.2 µM), actives largely listed as inhibitors. hit rate 15% among 420,000. AID 686978, 2013; also: nearly all actives have a fitted effect of over 55% in size
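Luminescent ATP content (CellTiter-Glo) served as the growth readout. Knockout chicken DT40 cells expressing human TDP1 were exposed to compounds without camptothecin for a minimum 48 hr at 37 °C.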
HT1080-NT tox – kills 2HG-producing HT-1080-NT fibrosarcoma cells; HT-1080-NT fibrosarcoma viability, CellTiter-Glo ATP luminescence, 48 h; Potency, µM (doses to about 46.1 µM), most hits filed as cytotoxic; hit rate 1.6% among 360,000; AID 686970;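 also: NT is the 2HG producing partner of a matched IDH1 knockdown line; nearly all actives have a fitted effect of over 55% in size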
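HT-1080-NT fibrosarcoma cells (2HG-overproducing), 750 cells/well in RPMI with 5% FBS, dosed after 2 h and incubated 48 h at 37C. CellTiter-Glo luminescence normalized to DMSO and no-cell wells; concentration-response curves fitted and classed.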
HT1080 IDH1KD tx – HT-1080 IDH1 knockdown cell toxicity (counter line); HT-1080 IDH1 knockdown viability, ATP luminescence, 48 h; Potency, µM (series often up to 46.1 µM), usual class: cytotoxic; hit rate 2% among 360,000; AID 686971
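CellTiter-Glo luminescence after 48 h compound exposure at 37 degrees C of IDH1-knockdown HT-1080 cells in 5% FBS RPMI. %Activity scaled between DMSO wells and cell-free media wells, with curves fitted and assigned curve classes.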
A number is an active result; . = inactive; ? = inconclusive; / = not tested or not shown; ! = not active in a repeat. Unless noted, calls follow the shape of the dose curve; as a rule, active = well fitted curve in the direction sought with a large enough effect; inconclusive = small, poorly fitted or top-dose-only effect, or another doubt; inactive = no such curve, though single readings can be large; an effect the other way counts as inactive or inconclusive.

SMILES	DT40 TDP1 CPT	12-LOX inh	IL-1B inflam inh	DT40 TDP1 no CPT	HT1080-NT tox	HT1080 IDH1KD tx
c1ccc(-c2cc3ccccc3nc2N2CCCC2)cc1	.	.	.	?	.	.
S=C(NCC1CCCO1)Nc1ccc(Cl)c(Cl)c1 (stereo not drawn)	?	?	.	23µM	.	.
CCN(CC)Cc1cnc2c(C(=O)Nc3ccc(OC)c(OC)c3)cnn2c1	/	.	/	/	/	/
C=CCn1c(SCC(=O)NCCCC)nc2scc(-c3ccco3)c2c1=O	?	?	-68	?	.	.
COc1ccc(CCC(=O)Nc2ncc(C)s2)cc1OC	.	.	.	.	.	.
Cc1nc(Cl)sc1C(=O)Nc1ccccc1Cl	.	.	.	?	.	.
COc1ccc(C(CNC(=O)c2oc3ccccc3c2C)N2CCCCC2)cc1 (stereo not drawn)	16µM	.	/	23µM	/	/
CC1CCc2nn3ccn(CC(=O)Nc4ccc(C(F)(F)F)cc4)c(=O)c3c2C1 (stereo not drawn)	/	.	/	/	/	/
COc1ccc(/C=C2\C(=O)c3ccccc3OC2c2ccccc2)cc1 (stereo not drawn)	?	.	.	?	?	?
Cc1ccc(C23CC4CC(CC(C(N)=O)(C4)C2)C3)cc1	.	.	.	.	.	.
Clc1ccc(-c2nc3cnccn3c2NC2CCCC2)cc1	?	/	.	26µM	.	.
Cc1oc(-c2ccccc2)nc1CC(=O)NC1CC1	/	.	/	/	/	/
CCO[C@H]1OC(C(=O)NCc2nc3ccccc3[nH]2)=C[C@@H](C2CCCCC2)[C@@H]1CCCO	13µM	.	?	14.6µM	.	.
CC1=C(C(=O)OC(C)C)C(c2ccc(C(C)C)cc2)N2C(=O)CCSC2=N1 (stereo not drawn)	/	.	/	/	/	/
CCOc1ccccc1N=Nc1c(C)[nH]n(-c2nc(-c3ccccc3)cs2)c1=O	/	.	/	/	/	/
NC(=O)CSc1ncnc2c1nnn2Cc1ccc(F)cc1	.	.	-96	?	.	?
Cc1oc(-c2ccccc2Cl)nc1CS(=O)(=O)CC(=O)NCc1ccc(F)cc1	?	?	/	18µM	/	/
CC(C)(C)Nc1nc(C(N)=O)nc(N2CCOCC2)n1	?	.	.	?	.	.
Cc1ccccc1C(=O)Nc1sc2c(c1C(=O)N1CCC(C)CC1)CCC(C)C2 (stereo not drawn)	15µM	.	/	21µM	/	/
CC1CCN(c2ccc(NC(=S)NC(=O)c3ccc(-c4cccc([N+](=O)[O-])c4)o3)cc2)CC1	11µM	.	.	10µM	?	6.3µM
COC(=O)[C@]12C[C@H](CC(=O)N3CCN(C(=O)C4CC4)CC3)C(=O)N(Cc3ccccc3)C1=C[C@H](C(C)(C)C)O[C@@H]2C	/	.	/	/	/	/
CC(C)Sc1ncc(Cl)c(C(=O)N(Cc2ccc(N(C)C)cc2)C2CCS(=O)(=O)C2)n1 (stereo not drawn)	16µM	.	/	?	/	/
Cc1ccccc1Nc1ccc(S(=O)(=O)N2CCOCC2)cc1[N+](=O)[O-]	?	.	?	?	.	.
COc1ccc(-c2c(-c3cc(OC)cc(OC)c3)n(C)c3ccc(-c4ccc(OC)c(F)c4)cc23)cc1	.	.	.	?	.	.
C/C(=N\O)c1ccn(S(=O)(=O)c2ccc(Cl)cc2)c1	?	.	.	26µM	.	.
SMILES	DT40 TDP1 CPT	12-LOX inh	IL-1B inflam inh	DT40 TDP1 no CPT	HT1080-NT tox	HT1080 IDH1KD tx
CC(C)c1ccc(NC(=O)c2cc(S(=O)(=O)NCCc3ccccc3)ccc2F)cc1	14.6µM	.	/	10.3µM	/	/
CN(CCCCOc1ccc(F)cc1)Cc1ccccc1	.	1.12µM	.	.	.	.
CCc1ccccc1NC(=O)N1CCN(c2nnc(C)c3c(C)n(-c4ccccc4)nc23)CC1	?	.	/	20.6µM	/	/
Cc1cnc(-c2ccccc2)n1CCNC(=O)c1cn(C)cn1	/	.	/	/	/	/
CC(C)n1cnc2c(NCc3ccccc3)cc(N[C@H](C)CO)cc21	2.31µM	/	.	4.61µM	23.1µM	23.1µM
O=C1CCN(C(=O)c2ccsc2)CCCCCCN1	/	.	/	/	/	/
O=C(C[C@@H]1C[C@@H]2c3cc(NS(=O)(=O)c4ccc(F)cc4)ccc3O[C@@H]2[C@@H](CO)O1)NC1CCCCC1	?	?	.	18µM	.	.
CN1CCN(c2nc3c(c(=O)[nH]2)CCN(Cc2ccc(F)c(F)c2)CC3)CC1	/	.	/	/	/	/
COc1ccc(CN2C(=O)C(CC(=O)NC(c3ccccc3)c3ccccc3)CC(C(=O)N(C(C)C)C(C)C)=C2C)cc1 (stereo not drawn)	?	?	?	?	.	.
Cc1csc(NC(=O)CSc2nnc(CCNC(=O)c3cccs3)n2C)n1	.	.	.	.	.	.
O=c1[nH]nc2n1CCC(NS(=O)(=O)Cc1cccc(F)c1)CC2 (stereo not drawn)	/	.	/	/	/	/
Cn1c2c(c3ccccc31)CCN(CCCCN1CCN(c3ccccc3)CC1)C2=O	?	.	-62	?	.	?
Cc1nnc(N2CCCC(C(=O)Nc3cccc(C(F)(F)F)c3)C2)c2nn(-c3ccccc3)c(C)c12 (stereo not drawn)	?	.	/	20.6µM	/	/
O=C(Cn1ncn2c(cc3ccccc32)c1=O)NCCCc1ccccc1	.	/	.	.	.	.
CCc1ccc2c(c1)NC(c1cccnc1)=NC(c1ccc(C(C)(C)C)cc1)=N2	18µM	.	/	?	/	/
FC(F)(F)c1ccc(Sc2ncccn2)nc1	/	.	/	/	/	/
COc1cc(CNCCCN2CCOCC2)cc(Br)c1OCc1ccc(Cl)cc1	3.7µM	?	.	3.7µM	.	?
CCCc1nnc(NC(=O)c2cn(CC)c3cc(N4CCN(C)CC4)c(F)cc3c2=O)s1	.	.	.	?	.	.
Cc1cccc(C)c1NC(=O)NC1(C(=O)NCC2CCCO2)CCCCC1 (stereo not drawn)	.	?	.	.	.	.
CCC(C)C(=O)Nc1nc(C)c(-c2csc(Nc3cc(Cl)ccc3OC)n2)s1 (stereo not drawn)	15µM	.	.	10µM	.	.
CCC(C)Sc1ccc(-c2nc3cnccn3c2NC2CCCCC2)cc1 (stereo not drawn)	?	?	-52!	16µM	?	?
COc1ccc(CCNC(=O)Cn2nc(C)c3c(C)n(-c4ccc(C)cc4)nc3c2=O)c(OC)c1	16µM	?	/	?	/	/
CCC1CN(C(=O)Nc2cccc(OC)c2)c2ccccc2O1 (stereo not drawn)	?	.	/	23.1µM	/	/
Cc1ccc2oc(C(=O)Nc3sc4c(c3C(=O)NCc3ccccc3)CCCC4)cc(=O)c2c1	?	.	/	?	/	/
COc1ccc(CCN2C(=O)c3ccccc3C2c2nnnn2-c2c(C)cccc2C)cc1OC (stereo not drawn)	23µM	.	.	12µM	.	.
COC/C=C/C1=CC2=CC(=O)C(C)(OC(=O)C3CCCC3)C(=O)C2=CO1 (stereo not drawn)	?	22µM	.	?	.	.
CN(C(=O)c1ccc(NC(=O)Cc2ccc(NC(=O)C3CCCN(C(=O)C4CC4)C3)cc2)cc1)C1CC1 (stereo not drawn)	.	.	.	?	.	.
FC(F)(F)c1cccc(-c2csc(-c3cnccn3)n2)c1	/	.	/	/	/	/
O=C(C1CCCN(S(=O)(=O)c2ccc(Br)s2)C1)N1CCN(c2cccc(Cl)c2)CC1 (stereo not drawn)	16µM	?	/	21µM	/	/
